Active and inactive are the calls of the source. The calls were made as follows: active = hit-call score of the fitted dose curve at least 0.9, where 1 is the maximum; inactive = score below 0.9.
These compounds were tested against human Opioid Receptor delta (DOP) Agonism, OPRD1 (gene 4985) (UniProt P41143) (assay: ERF_FR_GPCR_hOPRD1: Eurofins (ERF) G Protein-Coupled Receptor (GPCR) Radioligand Binding LeadHunter Assay for human Opioid Receptor delta (DOP) Agonism).
Method: ERF_FR_GPCR_hOPRD1 is a biochemical, single-readout assay that uses extracted gene-proteins in a cell-free assay. Measurements were taken 1 hour after chemical dosing in a 96-well plate. See delta (DOP) Human Opioid GPCR Binding (Agonist Radioligand) Assay, Cerep.ERF_FR_GPCR_hOPRD1 is an assay component calculated from the ERF_FR_GPCR_hOPRD1 assay. It is designed to measure radioligand binding using a type of binding reporter as detected by scintillation counting with radiometry technology.Data from the assay component ERF_FR_GPCR_hOPRD1 was analyzed at the assay endpoint, ERF_FR_GPCR_hOPRD1, in the positive analysis fitting direction relative to DMSO as the negative control and baseline of activity. Using a type of binding reporter, gain-of-signal activity can be used to understand changes in binding as they relate to gene OPRD1. To generalize the intended target to other relatable targets, this assay endpoint is annotated to the gpcr intended target family, where the subfamily is opioid.
Human cells are incubated for 60 minutes at room temprature with [3H]DADLE ligand (0.5 nM) and DPDPE as control inhibitor. Test Sample Requirements: Minimum for 1) Screen: 60 ul of 10 mM stock -OR- 1 mg (pre-weighed) for 10 uM final testing. 2) Dose Response: 90 ul of 10 mM stock -OR- 1 mg (pre-weighed) for a top concentration at 10 uM.

Sequence of human Opioid Receptor delta (DOP) Agonism, OPRD1 (gene 4985) (P41143 whole entry, looked up): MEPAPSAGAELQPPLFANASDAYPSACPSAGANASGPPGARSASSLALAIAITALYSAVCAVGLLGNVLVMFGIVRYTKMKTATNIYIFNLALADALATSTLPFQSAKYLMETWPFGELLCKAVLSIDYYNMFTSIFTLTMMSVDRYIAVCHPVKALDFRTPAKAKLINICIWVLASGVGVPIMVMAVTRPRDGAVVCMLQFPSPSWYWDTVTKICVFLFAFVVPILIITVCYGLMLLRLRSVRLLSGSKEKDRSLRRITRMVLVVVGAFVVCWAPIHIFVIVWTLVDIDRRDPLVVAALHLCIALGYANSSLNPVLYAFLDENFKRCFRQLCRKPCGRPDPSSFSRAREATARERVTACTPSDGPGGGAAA

Question: How did the AC50 turn out when `O=C(/C=C/c1ccc(O)cc1)CC(=O)/C=C/c1ccc(O)cc1` was run?
Answer: The AC50 was 1.5 µM (active).

From PubChem BioAssay AID2284168 (EPA ToxCast)
